Measured values taken from PubChem BioAssay AID1347414 (National Center for Advancing Translational Sciences (NCATS), 2020).
Inconclusive results are not listed. The source made the active and inactive calls. Calls follow the shape of the dose curve; as a rule, active = well fitted inhibition curve with a large enough effect; inconclusive = small, poorly fitted or top-dose-only effect; inactive = no such curve, though single readings can be large or run the other way.

Test: qHTS to identify inhibitors of the type 1 interferon - major histocompatibility complex class I in skeletal muscle: Secondary screen by immunofluorescence; also: nearly all actives have a fitted effect of over 70% in size
Conditions: C25cl48 myoblasts, IFN-b induced HLA-ABC immunofluorescence, 24 h; series mostly up to 49.8 µM
From the text: Assay Submitter (PI): Travis B. Kinder Ph.D. & James Inglese Ph.D. Assay Development and Screening Technology Laboratory (ADST) National Center for Advancing Translational Sciences (NCATS), Rockville, MD National Institute of Health (NIH), Bethesda, Maryland Idiopathic inflammatory myopathies, collectively referred to as myositis, are a group of rare autoimmune diseases characterized by skeletal muscle inflammation, weakness, and usually accompanied by systemic pathologies of the skin, lungs, or vasculature. Current immunosuppressive therapies and glucocorticoids are often not curative and are accompanied by harsh side effects, especially in children with juvenile myositis. We initiated a drug repurposing and development program to identify more targeted, less toxic therapeutics to treat myositis. Although its cause is not known, muscle from a subset of patients have an abundance of the inflammatory type 1 interferon (IFN) and a down-stream product major histocompatibility complex class I (MHC class I), which are both thought to contribute to damage and weakness. We conducted quantitative high throughput screening (qHTS) on 6,576 compounds (4,679 unique) through a series of cell-based assays to identify those that inhibit the IFN-stimulated expression of MHC class I in muscle precursor cells (myoblasts). The compound identification and evaluation strategy utilized a primary screen with reporter-tagged MHC class I in genome-engineered myoblasts, ATP content counter screen for viability, HLA-ABC immunofluorescence secondary screen, and HLA-B RT-qPCR tertiary screen. To verify activity of compounds identified by qHTS in HLA-B HiBit reporter cells, compounds were assayed by high throughput HLA-ABC immunofluorescence. Briefly, 216 compounds identified from primary and counter screening as inhibitory with minimal cytotoxicity were dispensed into black/clear bottom […] using acoustic dispensing in an 11-point, 1:3 titration with a high final concentration of 50 uM. Normal immortalized human myoblasts C25cl48 were added to the plates with 4.0 ng/ml human IFN-beta for 24 hours, fixed, stained by immunofluorescence for HLA-ABC protein, nuclei, and cell body, and analyzed by laser scanning cytometry as described by Auld et al., 2006. References: Auld DS, Johnson RL, Zhang Y, Veith H, Jadhav A, Yasgar A, Simeonov A, Zheng W, Martinez ED, Westwick JK, Austin CP, Inglese J. 2006. Fluorescent protein-based cellular assays analyzed by laser-scanning microplate cytometry in 1536-well plate format. Methods Enzymol 414:566-89. doi:10.1016/S0076-6879(06)14029-X
PROTOCOL TABLE (as described by Inglese et al., 2007) SEQUENCE No. (e.g., 1, 2, 3, etc.); […] (e.g., Cells, Incubation, Reagent, etc.); VALUE; DESCRIPTION 0; Compounds; 25 nl; Follow-up compounds dispensed at 25 nl/well with Labcyte Echo 655 acoustic dispenser in triplicate Aurora ChemLib 1536K black/clear bottom, low base, TC 1536-well plates (00019324). Also dispensed 25 nl/well DMSO control, ruxolitinib IFN-b inhibitor control titration, and digitonin cytotoxic control 1a; Cells; 5 uL; Multidrop Combi (Thermo Scientific) to seed 125 cells/well into eight plates in 5 ul/well of iHSKM growth medium (GM) without dexamethasone into columns 1+2. Add metal lids with gas-exchange holes 1b; Cells; 5 uL; Multidrop Combi (Thermo Scientific) to seed 125 cells/well into eight plates in 5 ul/well of iHSKM GM without dexamethasone + 4 ng/ml IFN-b into columns 3 - 48. […]
Potency is read from the fitted curve at half-maximal effect.

Potency, active:
Fc1cccc(-n2cnc3c(NCc4nc5c(F)c(F)ccc5[nH]4)nc(N4CCOCC4)nc32)c1 289 nM
COc1cc2c(cc1-c1c(C)noc1C)ncc1[nH]c(=O)n([C@H](C)c3ccccn3)c12 4080 nM
C#Cc1cccc(Nc2ncnc3cc(OC)c(OCCCCCCC(=O)NO)cc23)c1 289 nM
CC1(COc2ccc3c(c2)ncn3-c2ccc3cccc(N4CCC(N)CC4)c3n2)COC1 5140 nM
O=C(NC1CCNCC1)c1[nH]ncc1NC(=O)c1c(Cl)cccc1Cl 258 nM
CC1=C(CO)C(=O)O[C@@H]([C@@H](C)[C@H]2CC[C@H]3[C@@H]4C[C@H]5O[C@]56[C@@H](O)C=CC(=O)[C@]6(C)[C@H]4CC[C@]23C)C1 726 nM
COc1ccc(F)c(F)c1C(=O)c1cnc(NC2CCN(S(C)(=O)=O)CC2)nc1N 914 nM
O=C(Nc1cn[nH]c1-c1nc2ccc(CN3CCOCC3)cc2[nH]1)NC1CC1 2890 nM
CC(C)(C)c1ccc(S(=O)(=O)/C=C/C#N)cc1 2290 nM
CN(C)Cc1c(C(=O)NCCOc2ccc(C(=O)NO)cc2)oc2ccccc12 162 nM
CN(C)c1ccc(C(=O)NCCCCCCC(=O)NO)cc1 647 nM
CS(=O)(=O)N1CCC(NC(=O)c2[nH]ncc2NC(=O)c2c(Cl)cccc2Cl)CC1 1450 nM
OCCCNc1cc(-c2ccnc(Nc3cccc(Cl)c3)n2)ccn1 81.4 nM
C/C=C1\NC(=O)[C@H]2CSSCCC=C[C@H](CC(=O)N[C@H](C(C)C)C(=O)N2)OC(=O)[C@H](C(C)C)NC1=O 5.8 nM
CC(/C=C/C(=O)NO)=C\[C@@H](C)C(=O)c1ccc(N(C)C)cc1 204 nM
COc1cccc2c1C(=O)c1c(O)c3c(c(O)c1C2=O)C[C@@](O)(C(=O)CO)C[C@@H]3O[C@H]1C[C@H](N)[C@H](OC2CCCCO2)[C@H](C)O1 (stereo not given in full) 5140 nM
O=C(/C=C/C#Cc1cccc(NS(=O)(=O)c2ccccc2)c1)NO 1450 nM
COc1ccc(-c2nc(N3CCOCC3)c3sc(CN(C)c4ncc(C(=O)NO)cn4)cc3n2)cn1 5.8 nM
CC[C@@]1(O)C(=O)OCc2c1cc1n(c2=O)Cc2c-1nc1cc(F)c(C)c3c1c2[C@@H](N)CC3 1290 nM
Cc1ccc(C(=O)Nc2ccc(CN3CCN(C)CC3)c(C(F)(F)F)c2)cc1C#Cc1cnc2[nH]ncc2c1 726 nM
CCS(=O)(=O)N1CCN(c2ccc(Nc3ncc(C(N)=O)c(NC4CC4)n3)cc2)CC1 1290 nM
CC(C)c1c2cc(-c3ccnc(NC4CCC(NC5CCOCC5)CC4)n3)ccc2nn1C (stereo not given) 145 nM
C=C1C(=O)O[C@H]2C[C@H](C)C(/C=C/C(C)=O)=CC[C@H]12 5760 nM
CN1C/C=C/CCOc2cccc(c2)-c2ccnc(n2)Nc2cccc(c2)C1 115 nM
Cc1cc(O)c(-c2ccc([C@@H](C)CN(C)C)cc2)c2c1[nH]c(=O)c1sccc12 81.4 nM
O=C(/C=C/c1ccc(CN(CCO)CCc2c[nH]c3ccccc23)cc1)NO 36.4 nM
CN1CCC(c2c(O)cc(O)c3c(=O)cc(-c4ccccc4Cl)oc23)C1CO (stereo not given) 408 nM
Cc1sc2c(c1C)C(c1ccc(Cl)cc1)=N[C@@H](CC(=O)Nc1ccc(OCCOCCOCCOCCNc3cccc4c3C(=O)N(C3CCC(=O)NC3=O)C4=O)cc1)c1nnc(C)n1-2 (stereo not given in full) 91.4 nM
CN1CC[C@H](c2c(O)cc(O)c3c(=O)cc(-c4ccccc4Cl)oc23)[C@H](O)C1 102 nM
COCCN1CCN(Cc2ccc(-c3n[nH]c4c3C(=O)c3c(NC(=O)NN5CCOCC5)cccc3-4)cc2)CC1 51.4 nM
C[C@@]12O[C@@H](C[C@]1(O)CO)n1c3ccccc3c3c4c(c5c6ccccc6n2c5c31)CNC4=O 647 nM
O=C(/C=C/c1cccc(S(=O)(=O)Nc2ccccc2)c1)NO 514 nM

Potency, inactive:
O=C1CN2Cc3c(ccc(Cl)c3Cl)N=C2N1
CN1CCN(C(=O)c2ccc3cc(CCNc4ncnc5ccc(C#N)cc45)ccc3c2)CC1
O=C1NC(=O)[C@@H](c2c[nH]c3ccccc23)[C@H]1c1cn2c3c(cccc13)CCC2
CCNC(=O)c1noc(-c2cc(C(C)C)c(O)cc2O)c1-c1ccc(CN2CCOCC2)cc1
COC1CC(C(=O)c2ccc3c(N)ncc(-c4ccc(-c5cnn(C)c5)cc4)c3n2)C1 (stereo not given)
CC(C)c1c(-c2ccccc2)nc2c(C#N)c[nH]n2c1=O
CCCOc1ccc2nc(NC(=O)OC)[nH]c2c1
Cc1oncc1C(=O)Nc1ccc(C(F)(F)F)cc1
